PubChem BioAssay AID1508600 (Functional Genomics Laboratory (NCATS/FGL), 2020)
Among all 53,000 sequences or so, about 3,700 (7%) were called active.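 How the source made its calls: active means gene knockdowns whose robust z-score for IL-1 alpha signal is at least 2 or at most -2, so actives lie on both sides; inactive means the rest.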 The full list was thinned out, with actives kept by preference.

Experiment: Components of the Cytosolic LPS Sensing Pathway: Gene Identification via Genome-wide siRNA Screen;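 further: robust z of the log signal after scaling to non-targeting control siRNA wells of the plate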
Conditions: RAW264.7 macrophages, IL-1a HTRF, actives lie on both sides, screened at 100 nM (by protocol), cells primed 5 h with Pam3CSK4 first
In short: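 Using IL-1a HTRF as read-out, the screen measured release from RAW264.7 cells after 48h siRNA knockdown (100 nM), 5 h Pam3CSK4 priming and 24 h cytosolic LipidA. Values were expressed relative to negative-control wells as robust z-scores.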

Sequence	z-score
GGAAGAGUGUUUAAACUAUTT against Kbtbd8	-0.591 (inactive)
GGACAGCAAGAUGAAGAUGTT against Il17ra	-1.32 (inactive)
GGAUUUCAACAGACAGGUGTT against Paip2b	0.877 (inactive)
GCUCAUUCUUACCAAUCUCTT against Vsig2	-2.25 (active)
GAAUAUGUGGCUCUGGGUCTT against G6pc3	-0.414 (inactive)
CCUGGCUAUUGGUGAGUGATT against Slc30a3	1.9 (inactive)
GGUUCAUUGUGUCUCUGGCTT against Grk1	-0.378 (inactive)
GGAUCACACUAGUAUUUUCTT against Sertad2	-0.923 (inactive)
GCCAAUGAACCGAUCUCUGTT against Ep400	-2.13 (active)
GGGCACCACAGAAAGGAAUTT against Olfr376	-0.525 (inactive)
GCUUUUCACAUGAUGUGUUTT against Klrb1a	-0.5 (inactive)
GGAUUUGUAGUUCAUCUCATT against Olfr77	0.0834 (inactive)
GCUAAAAGGUAAGUACUUCTT against Lncpint	0.981 (inactive)
GCUUACAAGUUGCUACUGGTT against Dnajc8	0.425 (inactive)
GCAAGUGACGGUUUAUCUGTT against Las1l	-1.68 (inactive)
CGCGUUUCGUGUUUCAAAATT against Mus81	-0.464 (inactive)
CGGACAAGAUAAAGUGUGUTT against Lypd9	-1.07 (inactive)
GGGAAGUGACCAUCAAGAATT against Slc8a3	2.56 (active)
GCACUAGCAGGAUUCAUUGTT against Gabrb2	-1.25 (inactive)
GGGUGUUGAAAGACUUUUATT against Tnks	-0.122 (inactive)
GGGAGUGGCUCCUCAGAAATT against AW549877	-1.98 (inactive)
GGUAAUGUACCUAAUAUUGTT against Cnn1	0.307 (inactive)

Sequence	z-score
GCUGUCGACUUUAAAAGGUTT against Pcdhga7	-0.356 (inactive)
GGAAAUGCUGCCAUUGUUATT against Aldh3a2	0.333 (inactive)
GGAAGAUGCACAUCUGGACTT against Enoph1	-0.55 (inactive)
GGAGAACCGUAACAACAACTT against Cacna1a	0.692 (inactive)
GCUGUCUCAAUCACCCUAATT against Olfr1427	-1.23 (inactive)
GGAGUAAAGACAUUCAGGATT against Nlrp4f	0.716 (inactive)
CGAGUCAAUCAACUUGUCUTT against Olfr54	-0.882 (inactive)
GCUAACGAUAUUUAUCACGTT against Olfr385	-0.474 (inactive)
GCCAAGAUGGUUAAAUACCTT against Ankrd34b	-1.64 (inactive)
GAUUUUUCAAAUCUUUGGCTT against Plac8	-1.52 (inactive)
GGAACUUCACUUUUAACACTT against Il33	-0.534 (inactive)
GGACCGGUGUCUAAUCAGCTT against Capn10	1.75 (inactive)
GGAGUCCGCUCAGAAUUUGTT against Lhpp	-0.194 (inactive)
GGAGGCUGAGUAUUGGCUUTT against Pi4k2b	-1.06 (inactive)
GGCAGACAACGUGUCACCUTT against Aldh1a3	-0.883 (inactive)
GCUCUUCCGCACUUUCAUUTT against H2al1m	1.37 (inactive)
GGGUUCAAUAACCACAUCATT against Ttc13	-2.13 (active)
GCUCUAGGAAUCCAAAUAUTT against 9930014A18Rik	0.8 (inactive)
GGUGUUUGUUUCUAACUUCTT against Glcci1	-0.434 (inactive)
GGAGACAUUCCUGAAAGCUTT against Ankrd2	-2.09 (active)
GGAGUGUUGCCAGUUCCUATT against Tctn2	-0.434 (inactive)
CCGUUAAGUAGCUGGAAGATT against Ubl4b	0.488 (inactive)

Sequence	z-score
GGACCACUUGUAGUAUUUGTT against Map7d1	0.593 (inactive)
CCAUCUGGACUUCAGUUUUTT against Rap1gap2	0.901 (inactive)
GCUGUUUGAGGUCAUUCAUTT against Urb2	4.71 (active)
GGAACAUCAUCAACCACUATT against Olfr911-ps1	-1.53 (inactive)
GCCUCGAGAUAUUCUUUGUTT against Snrnp200	-2.07 (active)
GGAGGUCUACAUUUAUUAATT against Dera	1.31 (inactive)
GGAGAUUGGCAUAGAGAAGTT against Myo5b	0.437 (inactive)
GCACUGCUAUUUACAAAAATT against Tex16	-1.73 (inactive)
GGUGCAGGCCAUGAUUUACTT against C1qtnf4	2.65 (active)
GGUUCUAUGCUGAAGGUCATT against Lhfpl2	0.358 (inactive)
CCAGACCUGUGGUAAUCUATT against D3Ertd751e	-0.875 (inactive)
GGUAACUAUGAAGAGAUCATT against Neu2	0.312 (inactive)
GGUCUACAACCAAAUCUGCTT against Clec7a	-0.531 (inactive)
GGAUCUGUUACUCUGAUACTT against Pias4	0.847 (inactive)
GGAGGAAAAUCAGACAGGATT against Olfr1419	-0.13 (inactive)
GGAAUUUUGCCAGCAAAUGTT against Edaradd	0.624 (inactive)
GCAGUAGUCUUGGAAUUAATT against Bhlhe41	2.15 (active)
GGAUCAUUUGUUAAUGUACTT against Ddx3y	0.0896 (inactive)
GGUGGUGGAAUGCUAAAAATT against Gys1	2.29 (active)
GGGUACAAGCUUAUCAAUATT against Trpm6	4.91 (active)
GGAAAUACUCUCAUCAUCGTT against Olfr214	-1.17 (inactive)
GCUAUUGCCUUAGAUCCAUTT against Lrp6	0.384 (inactive)

Sequence	z-score
GGCUGUCUUGUCCAAAUGUTT against Olfr1357	-2.9 (active)
GCAGUCAUUCAAGGUUCCUTT against Hmces	-0.231 (inactive)
GGCUGAAUGUCGCUUAGAGTT against 9030612E09Rik	-0.875 (inactive)
GGAUGAUAUGGCAUACUUUTT against Fam221a	0.803 (inactive)
GCGAAUCUCCUCCUAGUGATT against Arhgap28	-0.0218 (inactive)
GGUGCUUUGUUAUCCAUAATT against Tnfrsf26	-2.72 (active)
CGAUGAUCGGCUCAACAAGTT against Rplp2	-0.401 (inactive)
GGUCUCAGACACCUGACUCTT against Opa3	1.53 (inactive)
GCCCAUGUUAGAGGUUUUGTT against Rsph3a	0.838 (inactive)
GCCAUUUGAAGGCUUUUGUTT against D130079A08Rik	-0.555 (inactive)
GGCUAAAUCUCACACUCCATT against Mzb1	-2.18 (active)
CCUUAAAACAGAUCCACUUTT against Nell2	0.473 (inactive)
GGUCUAUGAGAUGUUUUCUTT against Cyp2a4	2.78 (active)
GGAGUUUGUAUCAAACUUATT against Zcchc8	0.0121 (inactive)
CCUGUAGAUUCAAUUAGAGTT against Vkorc1l1	-0.206 (inactive)
GCUACACCCUCUGUGAGUUTT against Csrnp2	-2.07 (active)
CGUACUGGUACGGAAGCGUTT against Adck1	0.279 (inactive)
GCUGGAAGAAAACUUCUAUTT against Jade2	2.49 (active)
CGUAAUACAAUCCAGUUCATT against Aqr	-2.18 (active)
GCAUUUCGUCAGGGCAAAATT against Fuca1	-0.515 (inactive)
GGACUCUGAAGAGGAAAAGTT against Pds5b	-0.266 (inactive)
GGACUAUGAGCAGAUGAAGTT against Calcb	-0.217 (inactive)

Sequence	z-score
GGCCUUUUCUCAUCUCUGGTT against Igfals	-1.57 (inactive)
GGCAAGGAUAAGACAGUAGTT against Hs3st3b1	-0.354 (inactive)
CCUCAAACUAACCACUCACTT against Olfr1045	-1.13 (inactive)
CGACCUGCUCUCAUAGCUUTT against Sycn	-0.702 (inactive)
GGUGAUGAUGAUGGGCAACTT against Cdkn2a	2.02 (active)
GCUUUAAACUGAGUGAUAATT against Zfp451	-0.564 (inactive)
GCAUCACUGGAAAUCUUACTT against Olfr807	-2.31 (active)
CCUUCAGACUGUCAACAAUTT against Chrm2	-0.386 (inactive)
CCAAUGAUAGACUUUAUACTT against Adgrv1	-0.252 (inactive)
GGAGGAUCACCCAUCAAAUTT against Oxct1	-0.083 (inactive)
GGAGAAGCAUGGCUAUAACTT against Rcor2	-0.393 (inactive)
GGAGCUGUCUAAUCAUAAUTT against Clasp2	-0.109 (inactive)
GCAGUCACCUUCAAAAAAATT against Zfp960	1.08 (inactive)
GUGGAUUAGGGAAUUUCAUTT against Mrgprb1	1.84 (inactive)
CCCAGAAGACCCGAACUUUTT against E130006D01Rik	0.378 (inactive)
GGCCCAGGUGGAUAGUUAUTT against Cep120	2.03 (active)
GGCAAAGUGAGUAAGACAGTT against Habp2	0.0806 (inactive)
GGACUACUCCAGAAAGCUUTT against Wdfy3	-0.0605 (inactive)
GGAUUAAAGGCCAUAAGGATT against Zfp747	-0.813 (inactive)
CCAUUGCAGCAUACUGUCCTT against Serpina1b	-0.402 (inactive)
